Experimental data taken from the supplement of paper PMC13380429.

What was measured:
[1] = test system: Vero E6 infected with SARS-CoV-2; assay: morphology score (similarity to uninfected cells); higher = more like uninfected cells; conditions: 24 h
[2] = test system: Vero E6 infected with SARS-CoV-2; assay: SARS-CoV-2 infection rate relative to infected DMSO; higher = more infection, active = 60 or less; conditions: 24 h

Row | Structure (SMILES) | morphology score [1] | SARS-CoV-2 infection rate [2]
1 | CC(C(=O)O)c1ccc2c(c1)Cc1ccccc1-2 (centres undefined) [cicloprofen] (10 µM) | -0.0564 | 100% (inactive)
2 | CC1(CN)Cc2ccccc2C1 (10 µM) | 0.0351 | 112% (inactive)
3 | CCCC(C)C1(CC)C(=O)NC(=O)NC1=O (centres undefined) [pentobarbital] (10 µM) | 0.0334 | 100% (inactive)
4 | CCOc1c(N2CCOCC2)cnn(C)c1=O [emorfazone] (10 µM) | 0.185 | 100% (inactive)
5 | Cn1ccnc1S [methimazole] (10 µM) | -0.0741 | 108% (inactive)
6 | C1N2CN3CN1CN(C2)C3 [methenamine] (10 µM) | 0.11 | 100% (inactive)
7 | CCCCCCCCCCCCCCCC[N+](C)(C)C [cetrimonium] (0.833333 µM) | -0.199 | 114% (inactive)
8 | CN1[C@@H]2CC[C@H]1C[C@@H](OC(c1ccc(F)cc1)c1ccc(F)cc1)C2 [3-alpha-bis-(4-fluorophenyl)-methoxytropane] (10 µM) | 0.266 | 73% (inactive)
9 | O=C1c2ccccc2C(=O)C1c1ccc(Br)cc1 [bromindione] (10 µM) | 0.204 | 93.5% (inactive)
10 | CC1CNc2c(cccc2S(=O)(=O)N[C@@H](CCCNC(=N)N)C(=O)N2CC[C@@H](C)C[C@@H]2C(=O)O)C1 (mixture of isomers) [argatroban] (10 µM) | -0.0153 | 115% (inactive)
11 | CC1Nc2ccc(Cl)cc2S(=O)(=O)N1 (centres undefined) (10 µM) | 0.135 | 100% (inactive)
12 | CC(/C=C/C(=O)NO)=C\[C@@H](C)C(=O)c1ccc(N(C)C)cc1 [trichostatin-a] (0.833333 µM) | -0.0945 | 108% (inactive)
13 | O=C(CN1CCN(Cc2ccc3c(c2)OCO3)CC1)N1c2ccccc2Sc2ccccc21 [fenoverine] (10 µM) | 0.02 | 110% (inactive)
14 | CC(N)Cc1ccc(O)cc1 (centres undefined) [hydroxyamphetamine] (10 µM) | -0.0633 | 104% (inactive)
15 | CN1CC[C@H](c2c(O)cc(O)c3c(=O)cc(-c4ccccc4Cl)oc23)[C@H](O)C1 [alvocidib] (10 µM) | -0.17 | 108% (inactive)
16 | N=C(N)NCCC[C@H](N)C(=O)O [L-arginine] (10 µM) | 0.0506 | 113% (inactive)
17 | COc1ccc(-c2cc3c(C)nc(N)nc3n([C@H]3CC[C@H](OCCO)CC3)c2=O)cn1 (0.833333 µM) | 0.0503 | 102% (inactive)
18 | Cc1c(C(=O)NCCCO)cnn1-c1nc(-c2cccc(C(F)(F)F)c2)cs1 (10 µM) | 0.107 | 97.5% (inactive)
19 | Cc1cc(OCCN2CCOCC2)nn1-c1ccc2ccccc2c1 (10 µM) | 0.0539 | 99.5% (inactive)
20 | Oc1ncnc2[nH]ncc12 [allopurinol] (10 µM) | -0.0914 | 108% (inactive)
21 | C[C@H]1COC2=C1C(=O)C(=O)c1c2ccc2c1CCCC2(C)C [cryptotanshinone] (10 µM) | 0.0318 | 100% (inactive)

Row | Structure (SMILES) | morphology score [1] | SARS-CoV-2 infection rate [2]
22 | Cc1cccc(Oc2nc3c(C)cccn3c(=O)c2/C=C(\C#N)c2nc3ccccc3s2)c1 (10 µM) | 0.0471 | 106% (inactive)
23 | CN(C)Cc1ccc(S(=O)(=O)n2ccc(/C=C/C(=O)NO)c2)cc1 [resminostat] (0.833333 µM) | -0.101 | 116% (inactive)
24 | CCN(CC)Cc1cc(Nc2ccnc3cc(Cl)ccc23)ccc1O [amodiaquine] (10 µM) | 0.839 | 17.5% (active)
25 | CCCCC(=O)O[C@H]1CC[C@H]2[C@@H]3CCc4cc(O)ccc4[C@H]3CC[C@]12C (10 µM) | -0.00932 | 89% (inactive)
26 | CN1C(=O)C(N2CCCCC2)S/C1=C\C(=O)O (centres undefined) [ozolinone] (10 µM) | 0.00951 | 108% (inactive)
27 | N[C@@H](Cc1c[nH]c2ccc(O)cc12)C(=O)O [5-hydroxytryptophan] (10 µM) | 0.197 | 104% (inactive)
28 | CCCCCCCCCCCCOS(=O)(=O)O [dodecyl-sulfate] (10 µM) | 0.0848 | 103% (inactive)
29 | Cc1cc(CN2CCN(c3c(Br)cnc4nc(-c5ccc(N6CCN(C)CC6)cc5)[nH]c34)CC2)no1 (10 µM) | 0.247 | 116% (inactive)
30 | O=C(Nc1cc(C(F)(F)F)cc(C(F)(F)F)c1)c1cc(Cl)ccc1O [IKK-2-inhibitor-V] (10 µM) | -0.2 | 104% (inactive)
31 | CCC(=O)O[C@@](Cc1ccccc1)(c1ccccc1)[C@@H](C)CN(C)C [levopropoxyphene] (10 µM) | -0.0577 | 109% (inactive)
32 | FC(F)(F)c1ccc(CNc2ccc(Cc3c[nH]c4ncccc34)cn2)cc1 (10 µM) | 0.0358 | 110% (inactive)
33 | C[N+]1([O-])[C@@H]2C[C@@H](OC(=O)[C@H](CO)c3ccccc3)C[C@H]1[C@@H]1O[C@@H]12 (some centres undefined) [scopolamine-N-oxide] (10 µM) | 0.142 | 107% (inactive)
34 | N=C(N)NC(=N)Nc1ccccc1 [1-phenylbiguanide] (10 µM) | 0.219 | 86.5% (inactive)
35 | O=C(COc1cccc2c(=O)[nH]ccc12)c1ccccc1 (10 µM) | 0.0752 | 87% (inactive)
36 | Cc1cc(C)c(CNC(=O)c2cc(-c3ccc(CN4CCOCC4)cc3)cc3c2cnn3C2CCCC2)c(=O)[nH]1 (10 µM) | -0.13 | 110% (inactive)
37 | O=C(Nc1cc(Oc2cc(F)c(NC(=O)C3(C(=O)Nc4ccc(F)cc4)CC3)cc2F)ccn1)C1CC1 [altiratinib] (10 µM) | 0.122 | 88.5% (inactive)
38 | CC(C)n1nnc2cc(C(=O)O)ccc21 (10 µM) | 0.0496 | 102% (inactive)
39 | CNCCN(C)Cc1c[nH]nc1-c1ccc(O[C@H]2C[C@H](OCCC3CCOCC3)C2)cc1 (10 µM) | -0.0509 | 108% (inactive)
40 | CC[C@H](CC#N)OC(=O)N[C@@H](C)c1cccc(NC(=O)Nc2ccc(-c3cnco3)c(OC)c2)c1 (10 µM) | -0.000547 | 97% (inactive)
41 | FC(F)(F)c1ccccc1-c1cc(C(F)(F)F)c2[nH]c(C3=NOC4(CCCCC4)C3)nc2c1 (10 µM) | -0.000445 | 104% (inactive)
42 | Clc1ccc(C(Cn2ccnc2)OCc2ccsc2Cl)c(Cl)c1 (centres undefined) [tioconazole] (10 µM) | -0.0375 | 106% (inactive)

Row | Structure (SMILES) | morphology score [1] | SARS-CoV-2 infection rate [2]
43 | CC(C)Cn1cnc2c1c(=O)n(C)c(=O)n2C [isbufylline] (10 µM) | -0.0146 | 106% (inactive)
44 | OC(CN1CCN(c2cccc(Cl)c2)CC1)C(c1ccccc1)c1ccccc1 (centres undefined) (10 µM) | -0.0067 | 96.5% (inactive)
45 | Cc1ccc(-n2nc(C(C)(C)C)cc2NC(=O)Nc2ccc(OCCN3CCOCC3)c3ccccc23)cc1 [doramapimod] (10 µM) | 0.482 | 86% (inactive)
46 | CCOC(=O)c1ncc2[nH]c3cccc(OC(C)C)c3c2c1C (10 µM) | 0.286 | 88.5% (inactive)
47 | O=Nc1c(-c2c(O)[nH]c3ccccc23)[nH]c2ccccc12 [indirubin-3-monoxime] (0.833333 µM) | 0.00718 | 106% (inactive)
48 | CC(C)C[C@@H](C(=O)N[C@H](C(=O)OC1CCCC1)c1ccccc1)[C@H](O)C(=O)NO [tosedostat] (10 µM) | 0.243 | 97% (inactive)
49 | CCNC(=O)N1CCN(CCCC(c2ccc(F)cc2)c2ccc(F)cc2)CC1 [amperozide] (10 µM) | -0.101 | 108% (inactive)
50 | C[C@]12C/C(=C/O)C(=O)C[C@@H]1CC[C@@H]1[C@@H]2CC[C@@]2(C)[C@H]1CC[C@]2(C)O [Oxymetholone] (10 µM) | -0.162 | 120% (inactive)
51 | CCN(CCO)CCCOc1ccc2c(Nc3cc(CC(=O)Nc4cccc(F)c4)[nH]n3)ncnc2c1 [barasertib-HQPA] (10 µM) | 0.0875 | 112% (inactive)
52 | NC(=O)c1ccc2[nH]ccc2c1 (10 µM) | 0.192 | 87.5% (inactive)
53 | Cc1ccc(=O)n(-c2ccccc2)c1 [pirfenidone] (10 µM) | 0.289 | 83% (inactive)
54 | N#Cc1c(N)nc(SCC(N)=O)c(C#N)c1-c1ccc(OCC2CC2)cc1 (10 µM) | -0.0282 | 108% (inactive)
55 | O=C(O)c1cc(-c2ccc(F)cc2F)ccc1O [diflunisal] (10 µM) | -0.15 | 110% (inactive)
56 | CC(C)(C)CC(C)(C)c1ccc(O)c(Cc2ccc(Cl)cc2Cl)c1 [clofoctol] (10 µM) | 0.121 | 94% (inactive)
57 | COc1ccc2ccc(=O)oc2c1CC=C(C)C [osthol] (10 µM) | 0.243 | 107% (inactive)
58 | C/C(=C\c1ccc(C(=O)O)cc1)c1ccc2c(c1)C(C)(C)CCC2(C)C (10 µM) | -0.0726 | 102% (inactive)
59 | Cc1cc(CN)cc(C)c1NC(=O)c1ccc(-c2cc(Cl)ccc2Cl)o1 (10 µM) | 0.717 | 7.5% (active)
60 | Cc1cc(=O)[nH]c(=S)[nH]1 [methylthiouracil] (10 µM) | 0.0905 | 104% (inactive)
61 | CC(C)C[C@H](NC(=O)[C@H](CCCCN)NC(=O)[C@H](CCCNC(=N)N)NC(=O)[C@H](C)NC(=O)[C@H](CO)NC(=O)[C@H](CCCCN)NC(=O)[C@H](CCCNC(=N)N)NC(=O)[C@H](C)NC(=O)CNC(=O)[C@@H](NC(=O)[C@H](Cc1ccccc1)NC(=O)CNC(=O)CNC(=O)[C@@H](N)Cc1ccccc1)[C@@H](C)O)C(=O)N[C@@H](C)C(=O)N[C@@H](CC(N)=O)C(=O)N[C@@H](CCC(N)=O)C(=O)O [orphanin-fq] (10 µM) | 0.0454 | 112% (inactive)
62 | CC1(C)CC(Oc2ccc(-c3ccc(-c4cn[nH]c4)cc3O)nn2)CC(C)(C)N1 (10 µM) | -0.373 | 120% (inactive)
